From PubChem BioAssay AID743286 (National Center for Advancing Translational Sciences (NCATS), 2014)
The campaign covered roughly 1,100 compounds. About 340 (31%) were called active. Roughly 40% stayed inconclusive and do not appear here. A selection follows. Unmarked numbers belong to inactive results. The call rests on the fitted dose curve; in most records, active means well fitted inhibition curve with a large enough effect; inconclusive means small, poorly fitted or top-dose-only effect; inactive means flat fitted curve, though single readings scatter.

Target: Phosphatidylinositol 5-phosphate 4-kinase type-2 alpha (Homo sapiens) (UniProt P48426)
Sequence (P48426 whole entry, looked up): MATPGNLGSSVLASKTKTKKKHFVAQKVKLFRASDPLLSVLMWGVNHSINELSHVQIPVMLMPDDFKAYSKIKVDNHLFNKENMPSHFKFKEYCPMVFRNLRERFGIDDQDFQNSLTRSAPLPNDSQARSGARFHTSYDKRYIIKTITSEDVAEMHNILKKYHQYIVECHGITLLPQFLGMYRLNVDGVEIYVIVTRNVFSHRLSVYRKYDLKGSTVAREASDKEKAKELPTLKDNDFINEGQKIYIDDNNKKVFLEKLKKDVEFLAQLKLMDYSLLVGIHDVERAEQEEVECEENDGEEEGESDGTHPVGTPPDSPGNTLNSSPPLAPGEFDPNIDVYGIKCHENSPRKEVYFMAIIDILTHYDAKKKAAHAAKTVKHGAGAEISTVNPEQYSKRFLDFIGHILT
Experiment: qHTS for Inhibitors of PI5P4K: Confirmation in Primary Assay; further: nearly all actives have a fitted effect of over 65% in size
Details: PI5P4Kalpha enzyme, ADP-Glo luminescence, 60 min; series mostly up to 76.9 µM; activity change, negative = inhibition: at the top concentration
Method in brief: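 Human PI5P4Kα activity was measured as ADP generation using ADP-Glo luminescence. Reactions ran 60 minutes at room temperature with 5 microM ATP in buffered conditions at pH 7.4 containing 5% DMSO.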
On the % scale 0 is the no-effect control and ±100 the full control effect; potency means the concentration at half of the fitted maximal effect.

Structure (SMILES)	activity change, negative = inhibition	Potency
O=C(Cn1cc(COc2ccc(Br)cc2[N+](=O)[O-])nn1)c1ccc(O)cc1	-24.8%	–
COc1ccc(CCNC(=O)C2CC(c3cccc(F)c3)=NO2)cc1 (stereo not drawn)	-4.13%	–
CCCCC1=CC2=CC(=O)C(C)(OC(=O)C3CCCC3)C(=O)C2=CO1 (stereo not drawn)	–	15.8 µM (active)
Cc1cc(C(=O)OCC(=O)Nc2cc(S(=O)(=O)N3CCOCC3)ccc2Cl)c(C)o1	-0.657%	–
CN(C)C(=O)c1ccc(NC(=O)COC(=O)C2=COCCO2)cc1	-3.35%	–
CCN(CC(=O)Nc1ccc(OC)cc1)C(=O)c1ccc([N+](=O)[O-])cc1	-0.54%	–
CCCn1c(=O)c2[nH]c(-c3ccc(S(=O)(=O)O)cc3)nc2n(CCC)c1=O	–	14.1 µM (active)
CNC(=O)c1nc(C)n(-c2ccc(Cl)cc2Cl)n1	2.37%	–
COc1ccc(C2CC(=O)N3CN(c4ccc(C)c(Cl)c4)CSC3=C2C#N)cc1OC (stereo not drawn)	-8.92%	–
CC(=O)N1c2ccc(S(=O)(=O)NCCC(=O)N(C)C3CCCCC3)cc2CC1C (stereo not drawn)	0.892%	–
CCN(CC)C(=O)c1[nH]cnc1C(=O)Nc1ccc(OC)cc1	-2.48%	–
Cn1nnc2cc(C(=O)NC3CC3)ccc21	-7.92%	–
O=C(NC1CCC(O)CC1)c1cc(-c2ccco2)nc2ccccc12 (stereo not drawn)	–	12.6 µM (active)
CC1CCCC(C)N1C(=O)COC(=O)CNC(=O)c1ccccc1 (stereo not drawn)	0.689%	–
Cc1ccc(-c2csc(NS(=O)(=O)c3cccc(F)c3)n2)o1	–	11.2 µM (active)
Cc1cccc(C)c1NC(=O)C(c1ccccc1)n1c(=O)c(-c2ccco2)nc2ccccc21 (stereo not drawn)	-24.1%	–
Nc1nc(N)c2cc(S(=O)(=O)c3cccc(C(F)(F)F)c3)ccc2n1	-26.5%	–
CN(c1cccc(NC(=O)c2ccc(N(C)S(=O)(=O)c3ccccc3)cc2)c1)S(C)(=O)=O	2.47%	–
O=C(Nc1cccc(S(=O)(=O)NC2=NCCC2)c1)c1cc(-c2ccco2)nc2ccccc12	–	2.51 µM (active)
OCCCNc1nccc(-c2cc(Nc3cccc(Cl)c3)ncn2)n1	–	14.1 µM (active)
COc1ccc(C2=CC3=C(Br)C(=O)C(C)(OC(=O)c4cccs4)C(=O)C3=CO2)cc1 (stereo not drawn)	–	22.4 µM (active)
CC(C)c1ccc(CNc2nc(NCC3CC3)nc3ccsc23)cc1	-27.8%	–
Cc1sc2ncn(CC(=O)N3CCC(C(N)=O)CC3)c(=O)c2c1S(=O)(=O)N1CC(C)CC(C)C1 (stereo not drawn)	-2.16%	–
CCc1nnc(NC(=O)c2cc(-c3ccc(C)o3)nc3ccccc23)s1	-23.9%	–
CC(C)(C)[C@H]1C=C(C(=O)N2CCOCC2)O[C@@H](OCc2ccc(CO)cc2)C1	12.7%	–

Structure (SMILES)	activity change, negative = inhibition	Potency
CCOC(=O)c1cnc2cc(C)ccn2c1=O	0.0355%	–
Cc1csc(NC(=O)CSc2nc3[nH]ncc3c(=O)[nH]2)n1	-24.4%	–
Cc1ccnc2nc(C(=O)OCC(=O)NC3CCCC(C)C3C)nn12 (stereo not drawn)	5.28%	–
Cc1cccc(C2Nc3ccccc3C(=O)N2c2ccc(F)cc2)n1 (stereo not drawn)	10.2%	–
Cc1ccc(S(=O)(=O)N(C(=O)c2ccco2)c2cc3sc(=O)oc3c3ccccc23)cc1	-5.53%	–
COc1cccc(C2CC(=O)N3CN(c4cccc(Cl)c4C)CSC3=C2C#N)c1OC (stereo not drawn)	–	39.8 µM (active)
CCNC(=O)COC(=O)c1cc(-c2ccco2)nc2ccccc12	–	14.1 µM (active)
Cc1cc(NC(=O)Nc2ccccc2[N+](=O)[O-])no1	-3.15%	–
CCOc1ccc(S(=O)(=O)N2CCN(c3ccc(C)cc3C)CC2)cc1	11.9%	–
COc1ccccc1Cc1c(-c2ccco2)nc2cc(C)c(Br)c(C)n12	-23.8%	–
CC(C)(C)NC(=O)C(c1ccc(C#N)cc1)n1c(=O)c(-c2ccco2)nc2ccccc21 (stereo not drawn)	-23.1%	–
CCCCC1Cc2[nH][nH]c(=O)c2C(c2ccc(F)cc2)O1 (stereo not drawn)	-21.6%	–
S=C(NCc1ccccc1)N1CCc2ccccc2C1	8.97%	–
O=C(NCc1cc([N+](=O)[O-])ccc1O)c1cccc(NS(=O)(=O)c2ccccc2)c1	–	14.1 µM (active)
NS(=O)(=O)c1ccc(NC(=O)C2Cc3ccccc3CN2C(=O)c2ccco2)cc1 (stereo not drawn)	–	14.1 µM (active)
CCc1cc(=O)oc2cc(C)c(CN3CCCCC3)c(O)c12	-23.8%	–
S=C(NCc1ccco1)NCc1ccco1	–	14.1 µM (active)
CCCCC(=O)N(Cc1ccc2c(c1)OCO2)Cc1nc2ccccc2c(=O)[nH]1	-1.7%	–
CCCNC(=O)C1(C)CCCN(C(=O)c2cc(C)nn2C(C)(C)C)C1 (stereo not drawn)	0.849%	–
CN1CCN(C(c2ccccc2)c2ccc(Cl)cc2)CC1 (stereo not drawn)	-13.3%	–
CCN(CC)C(=O)COC(=O)c1cc(-c2ccco2)nc2ccccc12	–	12.6 µM (active)
CNC(=O)COC(=O)c1cc(-c2ccco2)nc2ccccc12	–	12.6 µM (active)
O=C(Nc1nnc(-c2ccncc2)o1)c1ccccc1	1.15%	–
COC(=O)CCC(=O)OC1(C)C(=O)C2=CN(CC3CC3)C(c3ccc(OC)cc3)=CC2=C(Br)C1=O (stereo not drawn)	-26%	–
Nc1nc(Nc2ccccc2)sc1C(=O)c1ccccc1	–	7.94 µM (active)

Structure (SMILES)	activity change, negative = inhibition	Potency
CCOc1ccc(S(=O)(=O)N(C(=O)c2ccco2)c2cc3sc(=O)oc3c3ccccc23)cc1	-1.84%	–
COc1ccc(OC)c(NC(=O)COC(=O)c2cc3c(s2)CCC3)c1	–	12.6 µM (active)
O=S1(=O)CC(N2CCSCC2)CN1Cc1cn(Cc2ccc(F)cc2)nn1 (stereo not drawn)	0.289%	–
COc1ccc2nc(SCC(=O)N3CCN(c4ccc(F)cc4)CC3)c(C#N)cc2c1	2.87%	–
O=C(Nc1cccc(S(=O)(=O)NC2=NCCCCC2)c1)c1cc(-c2ccco2)nc2ccccc12	–	2.82 µM (active)
Nc1nc(Nc2ccccc2F)sc1C(=O)c1ccccc1	–	14.1 µM (active)
Cc1cccc(Nc2nc(NCc3ccco3)c3ccccc3n2)c1	–	35.5 µM (active)
Cc1cc2[nH]c3c4ccccc4nc(C)c3c2cc1C	–	28.2 µM (active)
COc1ccc(NC(C)=O)cc1NC(=O)CSc1nc2ncccc2[nH]1	1.09%	–
CC(=O)c1ccc(NC(=O)c2cnn3ccccc23)cc1	–	3.55 µM (active)
CC(C)NC(=O)N1c2ccccc2Sc2ccccc21	-2.11%	–
O=C(CSc1n[nH]c(-c2cccnc2)n1)OC1CCCCC1	-6.36%	–
COC(=O)c1ccc2c(c1)/C(=C/c1cc(Br)c(O)c(Br)c1)C(=O)N2	–	0.823 µM (active)
COC(=O)Nc1ccc(S(=O)(=O)N2CCC(C(=O)N3CCC(C)CC3)CC2)cc1	-3.71%	–
O=C(CN1CCN(c2ccccc2F)CC1)NCc1ccccc1	0.884%	–
Cc1cc(-c2nc3c4c5c(sc4[nH]c(=O)n3n2)CCC5)c(C)o1	–	15.8 µM (active)
Cc1ccc([N+](=O)[O-])cc1NC(=O)CCSc1ccc(Cl)cc1	11.2%	–
O=[N+]([O-])c1ccc(-c2cc(-c3ccc(Cl)cc3)n[nH]2)cc1	-12.7%	–
CC(C)(C)NC(=O)Nc1ccc(Cn2cc(C(F)(F)F)ccc2=O)cc1	5.44%	–
COCCN(C(=O)COC(=O)c1cc2c(s1)CCC2)c1c(N)n(Cc2ccccc2)c(=O)[nH]c1=O	–	3.16 µM (active)
O=C(c1ccco1)N1CCN(C(=O)c2ccc(-c3ccc([N+](=O)[O-])cc3)o2)CC1	-22.3%	–
CCC(C)n1c(SCC(=O)Nc2ccc3[nH]c(=O)[nH]c3c2)nc2ccccc2c1=O (stereo not drawn)	-23.7%	–
CC(C)Sc1nc(N2CCOCC2)c2c(c1C#N)CC(C)(C)N(C)C2	-4.58%	–
COc1ccc(C(=O)c2sc(Nc3ccccc3F)nc2N)cc1	–	5.62 µM (active)
CC(=O)Nc1ccc2nc(SCC(=O)NCCOc3ccccc3)sc2c1	-0.149%	–

Structure (SMILES)	activity change, negative = inhibition	Potency
CN(CC(=O)Nc1ccc(F)cc1)C(=O)c1cc(-c2ccco2)nc2ccccc12	–	14.1 µM (active)
COC(=O)c1c[nH]c(=O)c2ccccc12	3.61%	–
COc1ccc(S(=O)(=O)N2CCN(C(=O)C3COc4ccccc4O3)CC2)cc1 (stereo not drawn)	–	10 µM (active)
Cc1oc(-c2ccc(Cl)cc2)cc1C(=O)N1CCC1(C)C(=O)O (stereo not drawn)	-17.1%	–
Nc1cc(-c2ccncc2)c[nH]c1=O	-15.9%	–
CC(C)C(=O)Nc1ccccc1N1CCN(S(C)(=O)=O)CC1	-0.34%	–
Cc1cc(NC(=O)CN2CCN(C)CC2)no1	-28%	–
O=C(CSc1nc2[nH]c(=O)cc(O)c2s1)Nc1ccc(Cl)c(C(F)(F)F)c1	-29.7%	–
Cc1cc(NS(=O)(=O)c2ccc(NC(=O)COc3ccc(Br)cc3)cc2)nc(C)n1	0.161%	–
O=C(c1ccc(F)cc1)c1cc2ccc(O)cc2oc1=O	–	10 µM (active)
COc1cc(Cl)c(C)cc1NC(=O)CSc1sc2c(O)cc(=O)[nH]c2c1C#N	–	5.01 µM (active)
Cc1ccc(-c2csc3ncnc(NCCC(=O)O)c23)cc1C	–	14.1 µM (active)
CN1OC[C@@H]2CN3C(=O)N(c4cccc5ccccc45)c4ccccc4[C@@H]3C[C@@H]21	-17.2%	–
COc1ccc(CCNC(=O)c2cc(-c3ccco3)nc3ccccc23)cc1	–	15.8 µM (active)
CCCOc1ccc(CSc2ncn[nH]2)cc1	1.37%	–
c1cc2c(cc1C1=NNC(=NC3CC3)SC1)OCCO2	–	28.2 µM (active)
O=C1NC(c2cccs2)Nc2ccccc21 (stereo not drawn)	-12.8%	–
O=C(Nc1ccc(O)c2c(=O)cc(-c3ccccc3Cl)oc12)c1ccc(Cl)c(Cl)c1	-1.44%	–
COC(=O)CNC(=O)C1Cc2ccccc2CN1S(=O)(=O)c1cccs1 (stereo not drawn)	-1.95%	–
Cc1ccc(NCC(=O)Nc2ccc(Br)cc2)cc1C	8.83%	–
Cc1ccc(C(c2nnnn2CS(=O)(=O)c2ccc(C)cc2)N2CCC(C)CC2)cc1 (stereo not drawn)	11.4%	–
NS(=O)(=O)c1cc(C(=O)NC2CCSc3ccccc32)ccc1Cl (stereo not drawn)	–	0.891 µM (active)
Cc1cccc2cc(CN(Cc3cccnc3)C(=S)NCCCN(C)C)c(=O)[nH]c12	0.897%	–
